The panel holds about 83,000 compounds, 20% with a hit somewhere; the sample as a whole holds those more often.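 How to read the values: 0–100, growth inhibition (40 = 60% inhibited); 0, no net growth; -100 to 0, cell death (-40 = 40% of starting cells died; -100 = all dead).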 Calls of active or inactive are those of the source. The calls were made as follows: active = growth percent below 10; inactive = the rest.
What was measured:
Test in all cases: NCI-60 one-dose screen, 48 h (100 = growth as untreated, 0 = no growth, -100 = all killed)
Settings in all cases: 10 µM unless noted
SR leukemia = system: SR leukemia
RPMI-8226 leukemia = system: RPMI-8226 leukemia
OVCAR-8 ovarian = system: OVCAR-8 ovarian
OVCAR-5 ovarian = system: OVCAR-5 ovarian
OVCAR-4 ovarian = system: OVCAR-4 ovarian
SK-OV-3 ovarian = system: SK-OV-3 ovarian
IGROV1 ovarian = system: IGROV1 ovarian
OVCAR-3 ovarian = system: OVCAR-3 ovarian
HS 578T breast = system: HS 578T breast
NCI/ADR-RES ovarian = system: NCI/ADR-RES ovarian

Measured: growth

CCn1cc(C(=O)O)c(=O)c2cc(F)c(N3CCN(CC(=O)Nc4ccc(C(C)=O)cc4)CC3)cc21
inactive: SR leukemia 91.9% | RPMI-8226 leukemia 106% | OVCAR-8 ovarian 100% | OVCAR-5 ovarian 107% | OVCAR-4 ovarian 113% | SK-OV-3 ovarian 99.9% | IGROV1 ovarian 102% | OVCAR-3 ovarian 111% | HS 578T breast 101% | NCI/ADR-RES ovarian 97.1%

O=c1c2ccccc2[nH]n1Cc1ccc2c(c1)OCO2
inactive: SR leukemia 115% | RPMI-8226 leukemia 90.5% | OVCAR-8 ovarian 104% | OVCAR-5 ovarian 95.7% | OVCAR-4 ovarian 105% | SK-OV-3 ovarian 112% | IGROV1 ovarian 111% | OVCAR-3 ovarian 104% | HS 578T breast 103% | NCI/ADR-RES ovarian 113%

COc1ccc(-c2nnc(NC(=O)CN3CCN(c4cc5c(cc4F)c(=O)c(C(=O)O)cn5C4CC4)CC3)s2)cc1OC
inactive: SR leukemia 102% | RPMI-8226 leukemia 102% | OVCAR-8 ovarian 98.4% | OVCAR-5 ovarian 106% | OVCAR-4 ovarian 104% | SK-OV-3 ovarian 98.6% | IGROV1 ovarian 104% | OVCAR-3 ovarian 106% | HS 578T breast 91.5% | NCI/ADR-RES ovarian 103%

N#Cc1c2c(c(N)[nH]c1=O)C(=O)NC2(O)c1ccccc1 (stereo not given)
inactive: SR leukemia 93.1% | RPMI-8226 leukemia 107% | OVCAR-8 ovarian 106% | OVCAR-5 ovarian 111% | OVCAR-4 ovarian 117% | SK-OV-3 ovarian 103% | IGROV1 ovarian 109% | OVCAR-3 ovarian 102% | HS 578T breast 111% | NCI/ADR-RES ovarian 105%

COc1ccc(Cl)cc1NC(=O)c1cc2c(n1C)-c1nc(NC(=O)C(C)(C)C)sc1CC2
inactive: SR leukemia 85.2% | RPMI-8226 leukemia 83.4% | OVCAR-8 ovarian 109% | OVCAR-5 ovarian 104% | OVCAR-4 ovarian 94.8% | SK-OV-3 ovarian 67.7% | IGROV1 ovarian 98.1% | OVCAR-3 ovarian 105% | HS 578T breast 98.5% | NCI/ADR-RES ovarian 93.8%

Nc1n[nH]c2cccc(C#Cc3cccc(NC(=O)c4cccc(C(F)(F)F)c4)c3)c12
inactive: SR leukemia 27.2% | RPMI-8226 leukemia 29.3% | OVCAR-8 ovarian 47.2% | OVCAR-5 ovarian 31.3% | OVCAR-4 ovarian 44.1% | SK-OV-3 ovarian 46.3% | OVCAR-3 ovarian 49.2% | NCI/ADR-RES ovarian 43.2%
active: IGROV1 ovarian -7.33% | HS 578T breast -0.652%

CC(C)CNCC(=O)Nc1ccc(Cc2ccc(NC(=O)CNCC(C)C)cc2)cc1
inactive: RPMI-8226 leukemia 32.8% | OVCAR-8 ovarian 62.1% | OVCAR-5 ovarian 72.8% | OVCAR-4 ovarian 71.6% | SK-OV-3 ovarian 84.1% | IGROV1 ovarian 47.2% | OVCAR-3 ovarian 74.5% | HS 578T breast 65.1% | NCI/ADR-RES ovarian 78.2%
active: SR leukemia 6.24%

C/C(=N/O)c1ccc(NC(=O)Cn2nc(-c3ccc(Cl)cc3)nc2N)cc1
inactive: SR leukemia 81.2% | RPMI-8226 leukemia 93.4% | OVCAR-8 ovarian 81.6% | OVCAR-5 ovarian 108% | OVCAR-4 ovarian 119% | SK-OV-3 ovarian 72.6% | IGROV1 ovarian 89.7% | OVCAR-3 ovarian 104% | HS 578T breast 88.5% | NCI/ADR-RES ovarian 99.6%

COc1ccc(SC2c3ccc(O)cc3Oc3nc(N)c(C#N)c(N)c32)cc1 (stereo not given)
inactive: SR leukemia 59.9% | RPMI-8226 leukemia 96.7% | OVCAR-8 ovarian 98% | OVCAR-5 ovarian 129% | OVCAR-4 ovarian 92.9% | SK-OV-3 ovarian 120% | IGROV1 ovarian 74.3% | OVCAR-3 ovarian 88.1% | HS 578T breast 94.4% | NCI/ADR-RES ovarian 98.8%

Cc1cccc(CC(=O)c2ccccc2)n1
inactive: SR leukemia 94.4% | RPMI-8226 leukemia 89.4% | OVCAR-8 ovarian 91.8% | OVCAR-5 ovarian 83.8% | OVCAR-4 ovarian 90% | SK-OV-3 ovarian 92.2% | IGROV1 ovarian 97% | OVCAR-3 ovarian 105% | HS 578T breast 91% | NCI/ADR-RES ovarian 75.7%

CCOC(=O)C1=C(N)Oc2cc(OC)ccc2C1c1ccc(F)c(F)c1 (stereo not given)
inactive: SR leukemia 12.7% | OVCAR-8 ovarian 36% | OVCAR-5 ovarian 56.9% | OVCAR-4 ovarian 69.4% | SK-OV-3 ovarian 22.8% | IGROV1 ovarian 54.1% | OVCAR-3 ovarian 17.7% | HS 578T breast 28.4% | NCI/ADR-RES ovarian 25.5%
active: RPMI-8226 leukemia 6.63%

O=c1nc(N2CCOCC2)oc2c(-c3cccc4ccccc34)cccc12
inactive: SR leukemia 72.9% | RPMI-8226 leukemia 96.1% | OVCAR-8 ovarian 85.2% | OVCAR-5 ovarian 89.2% | OVCAR-4 ovarian 97.1% | SK-OV-3 ovarian 90% | IGROV1 ovarian 75.4% | OVCAR-3 ovarian 85.8% | HS 578T breast 83.8% | NCI/ADR-RES ovarian 83.7%

CC(=O)n1cc(/C=C2\N=C(c3ccc(Cl)cc3)N(c3ccc(S(=O)(=O)Nc4nccs4)cc3)C2=O)c2ccccc21
inactive: SR leukemia 61.3% | RPMI-8226 leukemia 62% | OVCAR-8 ovarian 66.1% | OVCAR-5 ovarian 105% | OVCAR-4 ovarian 73.3% | SK-OV-3 ovarian 110% | IGROV1 ovarian 91.4% | OVCAR-3 ovarian 76.9% | HS 578T breast 72.4% | NCI/ADR-RES ovarian 106%

Reference: PubChem BioAssay (NCI)
